Data from PubChem BioAssay (NCATS).
Records with an inconclusive call do not appear. Active and inactive are the calls of the source. Calls follow the shape of the dose curve; as a rule, active = well fitted activation curve with a large enough effect in the main read-out, with a control signal flat (not every such curve was filed as active); inconclusive = small, poorly fitted or top-dose-only effect, or effect the other way, or a change in a side signal; inactive = flat fitted curve, though single readings scatter.

target: 3',5'-cyclic-AMP phosphodiesterase 4B (Homo sapiens) (UniProt Q07343); assay: qHTS Assay for Inhibitors of PDE-IV (AID 607); settings: HEK293 ACTOne CNG channel cells, membrane potential fluorescence; series mostly up to 22.9 µM; activation (PDE inhibition): at the top concentration; also: % of control where 0% means no effect
Sequence (Q07343 whole entry, looked up): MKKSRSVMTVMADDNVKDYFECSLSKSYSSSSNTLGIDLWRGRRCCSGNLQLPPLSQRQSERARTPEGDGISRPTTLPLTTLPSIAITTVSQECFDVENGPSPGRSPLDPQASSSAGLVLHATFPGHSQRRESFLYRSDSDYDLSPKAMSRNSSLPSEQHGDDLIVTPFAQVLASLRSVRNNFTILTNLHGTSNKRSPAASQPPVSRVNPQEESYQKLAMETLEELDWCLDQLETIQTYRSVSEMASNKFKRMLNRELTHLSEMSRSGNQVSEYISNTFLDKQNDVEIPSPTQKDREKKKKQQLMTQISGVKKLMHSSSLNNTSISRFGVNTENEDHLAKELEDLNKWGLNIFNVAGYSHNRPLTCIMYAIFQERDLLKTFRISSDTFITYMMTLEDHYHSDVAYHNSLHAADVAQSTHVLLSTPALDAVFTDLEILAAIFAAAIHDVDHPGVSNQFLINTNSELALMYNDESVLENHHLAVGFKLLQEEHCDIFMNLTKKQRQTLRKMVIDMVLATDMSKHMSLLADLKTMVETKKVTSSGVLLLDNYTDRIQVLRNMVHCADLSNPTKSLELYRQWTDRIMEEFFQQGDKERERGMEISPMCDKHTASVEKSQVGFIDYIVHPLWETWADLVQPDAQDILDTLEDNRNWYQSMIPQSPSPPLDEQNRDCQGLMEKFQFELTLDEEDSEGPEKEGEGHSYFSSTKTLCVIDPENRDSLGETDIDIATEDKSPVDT
Excerpt: NIH Chemical Genomics Center [NCGC]
NIH Molecular Libraries Screening Centers Network [MLSCN]
The cyclic nucleotide phosphodiesterases (PDEs) are proteins that catalyze hydrolysis of 3', 5'-cyclic nucleotides, such as cyclic adenosine monophosphate (cAMP) and cyclic guanosine monophosphate (cGMP), to their corresponding 5'-nucleotide monophosphates. These enzymes play an important role in controlling cellular concentrations of cyclic nucleotides and have a central role in a variety of intracellular signaling events. cAMP PDEs are emerging as a promising class of drug targets in asthma and cardiovascular disease therapeutic areas.
There are no commercially available cell-based screening assays for PDE inhibitors: currently biochemical assays are done using pure substrates (cAMP or cGMP) and purified recombinant PDE enzymes. As with other biochemical screens on intracellular targets, false positives and false negatives may result from issues involving cell membrane permeability, cellular metabolism, and the like.
Here we report the development of a cell-based screening assay for cAMP phosphodiesterase (PDE) inhibitors. The assay is based on the BD ACTOne# technology (BD Biosciences) which utilizes a modified cyclic nucleotide-gated channel (CNG) to monitor intracellular cAMP changes in live cells. The CNG channel is localized on the plasma membrane, and opens when the intracellular cAMP level increases, resulting in ion flux and cell membrane depolarization. The influx of cations through the CNG channel can be quantified using membrane potential (MP) dyes. We modified the BD ACTOne technology to allow the detection of PDE inhibitors, and performed an inhibitor screen for PDE-IV, which is expressed endogenously in HEK293 cells. We optimized this assay in homogeneous 1536-well plate assay format for high throughput screening.
NCGC Assay Protocol Summary:
The medium contained 10% FBS (Invitrogen), 2 mM L-glutamine, and 250 ug/ml G418 (Cellgro) and 1 ug/ml puromycin (Clontech). ACTOneTM parental cells (BD Biosciences) were maintained in the same medium without puromycin.
The activity of the CNG channel was measured by BD ACTOneTM membrane potential dye kit (BD Biosciences). Forskolin, a positive control for cAMP activation and RO 20-1724, a PDE inhibitor, were both purchased from Sigma and solublized in DMSO.
Sequence,Parameter,Value,Description
1,Reagent,3 uL,1000 cells/well 1536 TC treated Black plate
3,Compound,0.5 uL,Kalypsys dispense RO 20-1724 100 uM final [A]
4,Reagent,3 uL,BD membrane potential dye
6,Compound,23 nL,Final concentration was 0.7nM to 22.9uM
8,Detector,EX 535 / EM 590 [B],Envision
Footnotes: [A] The stock 2 mM RO 20-1724 PDE inhibitor was made in 10 % DMSO. Parental cell line received 10 uM forskolin + 100 uM RO. [B] Envsion settings: Bottom Excitation 535/20 nm top emission 590/20, gain of 150 and 5 flashes per well.
Keywords: PDE, PDE-IV, cytotoxicity, flourescence, MLSMR, MLSCN, NIH Roadmap, qHTS, NCGC

Activation (PDE inhibition), inactive:
CN1CCN(c2ncc3nc(-c4cccs4)c(=O)n(CCc4ccccc4)c3n2)CC1 12.7%, COc1ccccc1-c1nc(N2CCN(C)CC2)c2ccccc2n1 2.68%, COCCn1c(=O)c(-c2ccc(F)cc2)nc2cnc(Oc3ccccc3)nc21 7.57%, COc1ncc2nc(-c3ccccc3)c(=O)n(Cc3cccs3)c2n1 22.1%, COc1cccc(Nc2ncc3nc(-c4cc(F)cc(F)c4)c(=O)n(CCC#N)c3n2)c1 -4.78%, CN(C)Cc1ccccc1-c1ccc2ncnc(N(C)C)c2c1 24.5%, Cc1cnc(CNc2ncnc3ccc(-c4ccc(N(C)C)cc4)cc23)cn1 -2.38%, O=c1cnc2cnc(N3CCOCC3)nc2n1Cc1cccs1 27.4%, COc1ccc2[nH]cc(CCNc3nc(-c4c(C)noc4C)nc4ccccc34)c2c1 -26.5%, N#Cc1c(-c2ccccc2)no[n+]1[O-] 32.9%, COCCn1c(=O)c(-c2ccccc2)nc2cnc(Oc3cccc(Cl)c3)nc21 -4.48%, CN1CCN(c2ncc3nc(-c4ccccc4)c(=O)n(Cc4cccs4)c3n2)CC1 -18.5%, O=c1c(-c2ccccc2)nc2cnc(Oc3ccccc3)nc2n1C[C@H]1CCCO1 13.7%, O=S(=O)(O)C1CCNCC1 -5.73%, O=c1cnc2cnc(OCc3ccccc3)nc2n1CCc1ccccc1 -8.48%, CN1CCN(c2ncc3nc(-c4cn(C)c5ccccc45)c(=O)n(C[C@H]4CCCO4)c3n2)CC1 -7.86%, COc1ncc2nc(-c3cccs3)c(=O)n(CCC#N)c2n1 -3.52%, CN(C)c1ccc(-c2cncnc2NCCc2cnc[nH]2)cc1 28.9%, CN(C)c1nc(-c2ccc3c(c2)OCO3)nc2ccccc12 17%, O=C(c1cc(C(F)(F)F)cc(C(F)(F)F)c1)N1CCC2(CCCN(c3ncccn3)C2)CC1 21.2%, COc1ccc(Oc2ncc3nc(CCc4ccccc4)c(=O)n(CCC#N)c3n2)cc1 23.3%, O=C(c1ccco1)N1CCC2(CC1)CN(c1cccc(-c3ccccc3)c1)C2 -19.6%, CN1CCN(c2ncnc3ccc(-c4ccccc4C(F)(F)F)cc23)CC1 20.7%, CCCCN1CCC(COC(=O)c2cc(Cl)c(N)c3c2OCCO3)CC1 4.59%, COc1ccccc1CNc1ccnc(-c2cccc(NS(C)(=O)=O)c2)n1 4.33%, O=C1C=C(NCCc2cc(Br)c(O)c(Br)c2)C(=O)c2ncccc21 5.84%, CC(C)=CCC1=C(OCC(=O)O)C(=O)c2ccccc2C1=O -8.76%, COc1ccc(Oc2ncc3nc(-c4cccc(C#N)c4)c(=O)n(Cc4cccc(OC)c4)c3n2)cc1 6.52%, COc1ccc(Oc2ncc3nc(-c4cc(F)cc(F)c4)c(=O)n(C4CC4)c3n2)cc1 17.6%, COc1cccc(-c2cncnc2NCCc2c[nH]c3ccc(OC)cc23)c1 10.9%, CCOc1ccc2nc3cc(N=Nc4ccc(N)nc4N)ccc3c(N)c2c1 3.49%, COCCn1c(=O)c(-c2cccc(C#N)c2)nc2cnc(OCc3ccccc3)nc21 -2.93%, COc1cccc(Cn2c(=O)c(CCc3ccccc3)nc3cnc(N4CCN(C)CC4)nc32)c1 7.35%, COc1ccc(-c2nc3cnc(N4CCOCC4)nc3n(-c3ccc(OC)cc3)c2=O)cc1 22.4%, O=c1c(CCc2ccccc2)nc2cnc(N3CCNCC3)nc2n1Cc1cccs1 3.09%, COc1cccc(-c2nc(N(C)C)c3ccccc3n2)c1 11.2%, COc1cccc(Nc2ncc3nc(-c4ccc(F)cc4)c(=O)n(CCC#N)c3n2)c1 2.75%, COc1ccccc1-c1ccc2ncnc(N3CCNCC3)c2c1 7.07%, CC(=O)[C@@]1(O)Cc2c(O)c3c(c(O)c2[C@H](O[C@H]2C[C@H](N)[C@H](O)[C@H](C)O2)C1)C(=O)c1ccccc1C3=O -9.4%, CN1CCN(c2ncc3nc(-c4cccc(C#N)c4)c(=O)n(CCc4ccccc4)c3n2)CC1 0.523%
